Results published in PubChem BioAssay.

Biological target: Torsin-1A-interacting protein 2 (Homo sapiens) (UniProt Q8NFQ8)
Assay: LULL1 binders on small-molecule microarray, primary screen, cell lysate, human LULL1 lysate, 635/667 nm fluorescence (AID 1092);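 note: score merges per-feature 667 nm fluorescence with signal-to-noise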
Settings: hLULL1 lysate binding, 635 nm fluorescence, higher = more signal

Sequence of Torsin-1A-interacting protein 2 (Homo sapiens) (Q8NFQ8 whole entry, looked up): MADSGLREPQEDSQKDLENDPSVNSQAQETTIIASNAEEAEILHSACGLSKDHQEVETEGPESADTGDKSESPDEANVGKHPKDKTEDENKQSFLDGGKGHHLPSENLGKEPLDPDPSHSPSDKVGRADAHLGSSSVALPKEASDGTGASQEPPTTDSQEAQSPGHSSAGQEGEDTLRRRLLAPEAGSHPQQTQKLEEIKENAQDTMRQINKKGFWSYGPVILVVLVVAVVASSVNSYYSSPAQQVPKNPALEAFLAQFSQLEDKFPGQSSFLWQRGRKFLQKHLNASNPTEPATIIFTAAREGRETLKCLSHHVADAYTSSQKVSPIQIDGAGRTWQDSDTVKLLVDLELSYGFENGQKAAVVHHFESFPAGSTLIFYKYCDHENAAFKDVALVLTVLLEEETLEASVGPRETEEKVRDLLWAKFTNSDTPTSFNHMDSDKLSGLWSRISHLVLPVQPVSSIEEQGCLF

Row | Compound | composite z-score
1 | C[C@@]1([C@@H](NS(=O)(=O)c2cccc3cccnc23)c2ccc(-c3ccccc3)cc2)C[C@H]1C1CCCCC1 | 2.47
2 | O=C1O[C@H](c2ccccc2)[C@H](c2ccccc2)N2[C@H]1[C@@H](C(=O)N1CCN(c3ncccn3)CC1)[C@]1(C(=O)Nc3ccc(C#CC4(O)CCCCCC4)cc31)[C@H]2c1ccc(O)cc1 | 2.57
3 | C=CCC(OC(C)=O)[C@@H]1[C@@H](N(Cc2ccc(-c3ccccc3)cc2)C(=O)Cc2ccc(OC)cc2)c2cc(OCCCO)ccc2N1C(=O)c1ccc2ccccc2c1 (stereo not given in full) | 0.622
4 | O=C(NC1CC1)[C@@H]1c2ccccc2C(=O)N(C2CCCCC2)[C@H]1c1ccc(CO)cc1 | 2.76
5 | COC(=O)[C@@]1(Cc2ccccc2)[C@H]2c3cc(C(=O)N(C)C)n(Cc4nc5ccccc5[nH]4)c3C[C@H]2CN1C(=O)c1ccccc1 | 3.5
6 | C=CCOC(=O)[C@@H]1[C@H]2C(=O)O[C@H](c3ccccc3)[C@H](c3ccccc3)N2[C@H](c2ccc(OCCOC(=O)[C@@H]3C[C@@H]4C(=O)N[C@@H](CC(C)C)C(=O)N4[C@@H]3c3ccc(O)cc3)cc2)[C@@]12C(=O)Nc1ccc(I)cc12 | 1.82
7 | COCCOC(=O)N1C(=O)[C@@]2(c3cc(C#CCNC(N)=O)ccc31)[C@H](C(N)=O)[C@H]1C(=O)O[C@H](c3ccccc3)[C@H](c3ccccc3)N1[C@@H]2c1ccc(O)cc1 | 0.634
8 | C=CCNC(=O)[C@H]1[C@@H]2C(=O)O[C@@H](c3ccccc3)[C@@H](c3ccccc3)N2[C@@H](c2ccc(OCCO)cc2)[C@]12C(=O)Nc1ccc(C#Cc3ccc(OC)cc3)cc12 | 2.75
9 | CN1C(=O)C2C=CC(C(O)c3ccc(I)cc3)N(N(c3ccccc3)c3ccccc3)C2C1=O (stereo not given) | 0.155
10 | Cc1ccc(S[C@]2(C(=O)NCc3ccccc3)CC(=O)N(Cc3ccccc3Cl)[C@@H]2c2ccc(CO)cc2)cc1 | 2.07
11 | C[C@]1(C(=O)O)c2ccccc2C(=O)N(Cc2cc(C(F)(F)F)cc(C(F)(F)F)c2)[C@H]1c1ccc(CO)cc1 | 0.834
12 | COC(=O)C(CC#Cc1ccc2c(c1)[C@]1(C(=O)N2)[C@H](C(N)=O)[C@H]2C(=O)O[C@H](c3ccccc3)[C@H](c3ccccc3)N2[C@@H]1c1ccccc1OCCO)C(=O)OC | 3.13
13 | COC(=O)[C@@]1(Cc2ccc(F)cc2)[C@H]2c3cc(C(=O)N(C)C)n(Cc4ccc(C(F)(F)F)nc4)c3C[C@H]2CN1C(=O)c1ccccc1 | 3.71
14 | CCN1C(=O)C2CC(=O)C3C(CN(S(=O)(=O)c4ccc(C)cc4)C3c3ccc(C)cc3)C2C1=O (stereo not given) | 2.75
15 | C=C[C@H](OC)[C@@H](O)c1ccc(OC)c(O)c1 | -0.456
16 | CCCCCN1CC=CC23O[C@@H]4/C=C\CCCOC(=O)C4[C@H]2C(=O)N(CCCCCO)[C@@H]3C1=O (stereo not given in full) | -2.15
17 | CC(C)C[C@H]1NC(=O)CNC(=O)[C@@]23C(=O)N[C@@H](Cc4ccccc4)C2[C@H](C)[C@@]2(C)O[C@H]2C3/C=C/C/C=C\CNC1=O (stereo not given in full) | 0.921
18 | C=CCNC(=O)[C@@H]1[C@H]2C(=O)O[C@H](c3ccccc3)[C@H](c3ccccc3)N2[C@H](c2ccc(OCCO)cc2)[C@@]12C(=O)Nc1ccc(C#CCNC(N)=O)cc12 | 1.8

Row | Compound | composite z-score
19 | CC(C)[Si](C#Cc1ccccc1)(O[C@H](c1ccccc1)c1cn(Cc2ccccc2)nn1)C(C)C | 2.04
20 | C=C(C(=O)CC[C@@H](OC(=O)c1cccnc1)c1cccc(OCCO)c1)C(C)C | -0.826
21 | CCCCN1CC=CC23O[C@@H]4/C=C\CCC(C)OC(=O)C4[C@H]2C(=O)N(CCO)[C@@H]3C1=O (stereo not given in full) | 3.4
22 | O=C/C=C/c1ccc(-c2ccccc2)cc1 | -0.7
23 | COc1cc(CO)cc(I)c1O[C@H]1C=C(C(=O)NCCO)C[C@@H](N(CCN2CCOCC2)C(=O)C2CCCO2)[C@@H]1O (stereo not given in full) | 0.206
24 | CC(C)C[C@@H]1NC(=O)[C@H]2C[C@@H](C(=O)O)[C@@H](c3cccc(OCCO)c3)N2C1=O | 2.06
25 | COc1cc(Cc2cc3c(c(CCc4ccccc4)n2)[Si](C(C)C)(C(C)C)O[C@H]3c2ccccc2)cc(OC)c1OC | -0.355
26 | C=CCNC(=O)[C@@H]1[C@H]2C(=O)O[C@H](c3ccccc3)[C@H](c3ccccc3)N2[C@H](c2ccc(O)cc2)[C@@]12C(=O)Nc1ccc(C#CC3=CCCCC3)cc12 | 2.93
27 | Cc1cccc([C@H]2C[C@H]3C(Br)=C[C@@]2(CO)C(=O)[C@]32CO2)c1 | 2.39
28 | COCCOC(=O)N1C(=O)[C@@]2(c3cc(C#CCCO)ccc31)[C@H](C(=O)N1CCN(c3ncccn3)CC1)[C@H]1C(=O)O[C@H](c3ccccc3)[C@H](c3ccccc3)N1[C@@H]2c1ccc(OCCO)cc1 | 3.11
29 | COC(=O)[C@H](Cc1ccccc1)N1CC(C)(OC)O[C@@H](Cc2ccccc2)[C@H]1/C=C/C1CC1 (stereo not given in full) | 0.638
30 | CCOC(=O)C1=CCC(c2ccncc2)N(S(=O)(=O)c2ccc(C)cc2)C1 (stereo not given) | 3.84
31 | COC(=O)[C@@]1(Cc2ccc(F)cc2)[C@H]2c3cc(C(=O)N4CCCC4)n(Cc4ccc(C(F)(F)F)nc4)c3C[C@H]2CN1C(=O)c1ccccc1 | 2.29
32 | COCCOC(=O)N1C(=O)[C@@]2(c3cc(C#CCNC(N)=O)ccc31)[C@H](c1ccccc1OCCO)N1[C@H](c3ccccc3)[C@H](c3ccccc3)OC(=O)[C@H]1[C@@H]2C(=O)N1CCCCCCC1 | 1.79
33 | CCCCC(=C=CC[C@@H](O)c1ccccc1OCCO)C[C@@H](O)c1ccccn1 | 2.3
34 | O=C(NCC(F)(F)F)[C@@H]1c2ccccc2C(=O)N(Cc2cc(C(F)(F)F)cc(C(F)(F)F)c2)[C@H]1c1ccc(CO)cc1 | 1.04
35 | CC(CO)N1C(=O)[C@@H]2[C@H]3C(=O)OCC=C[C@H]3OC23C=CCN(c2ccc4ccccc4c2)C(=O)[C@@H]13 (stereo not given in full) | -1.16
